Assay outcomes: PubChem, National Center for Advancing Translational Sciences (NCATS)
Most compounds without a hit are left out; they make up all but 21% or so of the library.
Pf growth 96h: inhibits malaria parasite growth, 96 h; P. falciparum luciferase reporter growth, 96 h; Potency, µM (titrated, usually from 28.7 µM), for inactives: at the top dose activity change, negative = inhibition, most hits filed as inhibitors; 320,000 tested, 6.9% active; AID 504834; active means well fitted inhibition curve with a large enough effect; inconclusive means small, poorly fitted or top-dose-only effect, or another doubt; inactive means no such curve, though single readings can be large or run the other way; further: potency means the concentration at half of the fitted maximal effect; on the % scale 0 is the no-effect control and ±100 the full control effect
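Luminescence readout: decreased luciferase signal marks inhibited growth of reporter-expressing P. falciparum in infected red cells (2% hematocrit, 0.05% parasitemia final), exposed to compound two generations (96 h, 37 C, 5% CO2).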
Shiga inhibitor: inhibitors of Shiga toxin in Vero cells. Vero cells, Shiga toxin protein synthesis inhibition reporter. inhibition, % at 38.7 µM. 290,000 tested, 9.2% active; in the data active means inhibition mostly above about 28%, no sharp cut-off; inactive means mostly below about 43%; further: 0% is about no effect
Cycloheximide cs: counter-screen hit for Shiga toxin inhibitors, cycloheximide | cell reporter, cycloheximide protein synthesis inhibition counterscreen | max response, % | 300,000 tested, 12% active; in the data active means max response mostly above about 13%, no sharp cut-off; inactive means mostly below about 14%; further: read at 38.3 µM for the half of the compounds with a filed dose; 0% is about no effect
NS1 inh: blocks influenza NS1 protein function; 270,000 tested, 0.4% active; Potency, µM (highest dose often 46.1 µM), inactives show at the top dose activity, positive = more growth; further: potency means the concentration at half of the fitted maximal effect; actives are rising curves; nearly all actives have a fitted effect of over 50% in size
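Growth recovery, yeast-based: influenza A NS1 expressed in S. cerevisiae causes slow growth, and suppressors are detected by OD600. The parent strain without NS1 is used as positive control.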
Pf growth 48h: P. falciparum growth inhibition at 48 hours (one generation); P. falciparum luciferase growth in erythrocytes, 48 h; Potency, µM (doses to about 28.7 µM), inactives show at the top dose activity change, negative = inhibition, usual class: inhibitors; 310,000 tested, 5.9% active; active means well fitted inhibition curve with a large enough effect; inconclusive means small, poorly fitted or top-dose-only effect, or another doubt; inactive means no such curve, though single readings can be large or run the other way; further: potency means the concentration at half of the fitted maximal effect; on the % scale 0 is the no-effect control and ±100 the full control effect
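Erythrocytes infected with P. falciparum carrying an integrated firefly luciferase reporter (2% hematocrit, 0.1% parasitemia final) were exposed to compounds in RPMI 1640 with 0.5% Albumax at 37 C, 5% CO2. Growth inhibition was scored as reduced luminescence.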
SARS PLP yeast: inhibitors of SARS-CoV papain-like protease in yeast; S. cerevisiae expressing SARS-CoV PLpro, growth rescue; 330,000 tested, 0.19% active; Potency, µM (top dose mostly 32.9 µM), without a hit: top-dose activity, positive = growth rescue, actives largely listed as activators; further: potency means the concentration at half of the fitted maximal effect; 0% is about no effect; nearly all actives have a fitted effect of over 55% in size
* hit, by the source's call; u = inconclusive; x = no result given; [ ] = remark or other dose. Unless noted, the call rests on the fitted dose curve.

SMILES	Pf growth 96h	Shiga inhibitor	Cycloheximide cs	NS1 inh	Pf growth 48h	SARS PLP yeast
Cc1ccc(Nc2ncccc2C(N)=O)cc1	157%	119*	94*	u	193%	-6%
Cc1cc(C)c(S(=O)(=O)N(C)CC(N)=O)c(C)c1	20%	-10	-3	4%	13%	0%
COc1cccc(C(=O)N2CCN(S(=O)(=O)Cc3ccccc3)CC2)c1OC	-23%	11	0	-7%	-10%	-28%
Cc1cc(NC(=O)c2cccc(S(=O)(=O)N3CCCCCC3)c2)no1	8.3µM*	-16	0	-7%	x	u
COc1ccc(CN(C)C(=O)C23CC4CC(CC(Cl)(C4)C2)C3)c(OC)c1OC	u	3	-4	-14%	u	-8%
COc1ccc(C(C(=O)NC2CCCC2)N(C(=O)c2ccoc2C)c2ccc(C)c(C)c2)cc1 (stereo not given)	1µM*	-8	15	15%	u	-29%
O=C(CCCn1c(=O)c2ccccc2n(CC(=O)N2CCN(c3ccccc3)CC2)c1=O)NCc1ccco1	-21%	-9	9	x	u	-3%
O=C(Nc1c2c(nn1-c1ccc(F)cc1)CS(=O)(=O)C2)c1ccc(Br)o1	u	-7	-4	0%	12µM*	4%
C=CCn1c(SCC(=O)Nc2cc(OC)c(NC(=O)c3ccco3)cc2OC)nnc1-c1ccncc1	u	11	1	16%	24%	-6%
O=C(c1nn2c(C(F)(F)F)cc(-c3cccs3)nc2c1Cl)N1CCCc2ccccc21	10µM*	80*	48*	1%	28%	-2%
Cn1cc(CN2CCN(CC(C)(C)C)C(CCO)C2)c2ccccc21 (stereo not given)	1.5µM*	-2	-1	40%	-10%	-1%
CCCCNCCOCCOc1ccc(C)cc1[N+](=O)[O-]	u	-17	-2	-3%	7%	-1%
CC(C)c1ccc(CNc2ncc(Br)cn2)cc1	12%	32*	17*	2%	90%	1%
CSCCC(NS(=O)(=O)c1ccc2c(c1)OCCO2)C(=O)N(C)Cc1ccccc1F (stereo not given)	u	x	x	x	12µM*	-6%
Cn1c(-c2ccccc2)cnc1NCc1cccc([N+](=O)[O-])c1	28%	15	3	-13%	3%	3%
Cc1nnc(NC(=O)CSc2ccc(-c3ccco3)nn2)s1	u	18	-1	x	2%	-6%
CCNC(=O)NCCNC(=O)c1cc(OCC(F)(F)F)ccc1OCC(F)(F)F	207%	10	3	5%	2.9µM*	-2%
NC(=O)c1sc2nc3c(cc2c1N)CCC3	9%	48*	22*	x	68%	-2%
O=C(COc1ccc(Cl)cc1)N1CCN(c2ncccn2)CC1	-28%	29	16	2%	0%	10%
O=C(NC(=S)N1CCCC(O)C1)c1ccco1 (stereo not given)	x	x	x	x	x	3%
COc1ccc([C@H]2CC(=O)C=C(c3ccc(F)cc3OCc3ccccc3)C2)cc1OC	u	x	x	x	9.3µM*	-6%
O=C(CN(Cc1ccccc1Cl)C(=O)c1ccc(CN2CCOCC2)o1)NCc1ccccc1	6.6µM*	42	-1	-7%	-14%	-1%
CS(=O)(=O)c1ccc2nc(NC(=O)CCN3C(=O)c4ccccc4C3=O)sc2c1	52%	9	11	x	-18%	-5%
O=C1Nc2ccccc2C12OCCS2 (stereo not given)	x	-18	-3	1%	x	-3%
COc1ccc(OC)c(NC(=O)CSc2nnc(CNC(=O)c3cc(OC)c(OC)c(OC)c3)o2)c1	-6%	2	-1	6%	28%	x
SMILES	Pf growth 96h	Shiga inhibitor	Cycloheximide cs	NS1 inh	Pf growth 48h	SARS PLP yeast
Fc1cc(F)c(C2SCCN2C(=S)Nc2cccc(C(F)(F)F)c2)c(F)c1 (stereo not given)	2.9µM*	15	-1	3%	u	-2%
CN(C)CCCNC(=O)c1ccc(=O)[nH]n1	-13%	13	0	2%	u	0%
CC(C(=O)O)N1C(=O)C2C3c4ccccc4C(c4ccccc43)[C@@H]2C1=O (stereo not given in full)	2%	-5	-4	3%	0%[0.00184 µM]	1%
N#Cc1nc(-c2ccco2)oc1NCc1cccnc1	67%	9	-4	u	-10%	-9%
CCCN(CC(=O)Nc1ccccc1OC)C(=O)c1ccc2c(c1)NC(=O)C(C)S2 (stereo not given)	u	x	x	x	10µM*	1%
O=C(CCCN=C1NS(=O)(=O)c2ccccc21)OCC(=O)c1ccccc1Cl	18%	x	x	x	u	2%
CCOC(=O)Nc1ccc(C)cc1Br	3%	-2	1	5%	-14%	5%
COc1ccccc1C(=O)Nc1ccc2c(c1)nc1n2CCSC1	107%	60*	24*	3%	68%	-17%
Cc1cc(-n2c(C)cc(C(=O)CSc3nnc4sc5ccccc5n34)c2C)no1	33%	87*	24*	-8%	-10%	5%
COc1ccc(OCCn2cnc3ccccc32)cc1	u	33*	9.5*	-27%	-1%	-1%
CC1CC(C)CN(S(=O)(=O)c2cccc(C(=O)N3CCN(c4ccc(F)cc4)CC3)c2)C1 (stereo not given)	u	x	x	x	12µM*	2%
COc1cc(C(C#N)N2CCC(c3ccccc3)=N2)ccc1O (stereo not given)	15%	91*	25*	-3%	4%	-1%
O=C(NCC1CCCO1)c1cc([N+](=O)[O-])ccc1Cl (stereo not given)	-12%	7	-4	x	5%	-5%
